Molecules are shown by their SMILES. Results filed as inconclusive are left out. Activity calls are given as the source filed them.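 Rule for the calls, unless noted: active = viability at or below 27.92% in each of two runs, the all-compound median minus 4 SD; inconclusive = no clear call, values can overlap the other calls; inactive = the rest.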

The nature of assay [1]: reducers of endogenous Her2 protein level, primary screen, SKBR3 breast tumor cells, AlphaScreen, ATP viability (AID 461;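 active = Her2 level under about 52% in both replicate screens, with viability over 70% of control, limit read from the data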;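 for Her2 level: lower value means less Her2 protein in the cells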;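 for viability: percent of carrier control wells set as 100% viability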). The note with it: 18-24 h, measured here: SKBR3 viability, ATP luminescence, at 10 µM. Background: Bead proximity is the source of the signal in Alpha formats.
The target of assay [2] is Receptor tyrosine-protein kinase erbB-2 (Homo sapiens) (UniProt P04626). Described as above. The conditions noted are these: 18-24 h, at 10 µM, stronger effect = lower value.
A short description of assay [3]: SK-BR-3 cell growth inhibitors, pilot screen, 24 h, human (AID 572;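 active = viability at or below 10% of carrier control in both of two separate runs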;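 note: compound exposure lasted between 18 and 24 h rather than exactly 24 h; 100% = carrier-treated control wells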). The conditions noted are these: SK-BR-3 viability, CellTiter-Glo luminescence, at 10 µM, stronger effect = lower value. On the technique in general: In ATP-based viability assays light output follows the ATP content of the culture.
Assay [4] is described as follows: HUVEC growth inhibition – cell-based, human, primary screen (AID 575;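 active = viability at or below 30% in both replicate assays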;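 note: 100% = median of untreated cell wells with 0.1% DMSO on each plate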). The conditions noted are these: HUVEC proliferation, CellTiter-Glo luminescence, 72 h; at 10 µM; stronger effect = lower value.
A short description of assay [5]: growth inhibitors of H69AR lung tumor, primary screen, human, duplicate replicates (AID 580;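 active = viability at or under a set limit in both replicates, limit being median viability minus 3 SD, cut at about 48% in these data, passing the limit was not always enough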;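 note: 100% = mean luminescence of untreated wells and 0% = no signal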). The conditions noted are these: H69AR lung tumor cells viability, ATP luminescence, 72 h; at 10 µM; stronger effect = lower value.
Assay [6] in a line: reversal of MRP1-mediated doxorubicin resistance, pilot screen, H69AR cells, doxorubicin co-treatment (AID 601;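 active = viability loss from added drug above about 55%, and viability with drug at most 40%, in both replicates, limit read from the data, passing the limit was not always enough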). The conditions noted are these: CellTiter-Glo, 72 h, at 10 µM; for differential viability (reversal): stronger effect = higher value.
A short description of assay [7]: 384-well plate pilot, post-Golgi transport modulator project, inhibition of yeast transport mutant growth (AID 636; in the data active = inhibition above about 31%). The note with it: absorbance 615 nm, about 18 h, stronger effect = higher value.
Assay [8] is described as follows: growth suppression of yeast trafficking mutant, preliminary HTS, modulators of trafficking downstream of Golgi apparatus project, 1536-format plate, OD 615 nm (AID 637; in the data active = inhibition above about 30%). The conditions noted are these: yeast transport mutant growth, absorbance 615 nm, 18 h; stronger effect = higher value.
Assay [9] in a line: OD615 S. cerevisiae growth inhibition, permissive medium, pilot counter-assay, permissive growth control for S. cerevisiae lifespan shortening project (AID 705;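 active = growth inhibition above 25% in both replicates, a cutoff set 3 SD above the mean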). The note with it: OD615, 24 h, at 10 µM, stronger effect = higher value.
Assay [10] is described as follows: Restrictive medium S. cerevisiae growth inhibition, OD615, pilot screen of yeast lifespan reduction project, restrictive growth control (AID 706;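 active = growth inhibition above a set limit, 3 SD over mean compound inhibition, in both replicates, cut at about 43% in these data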;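 note: modified DeaD lifespan yeast strain shifted to restrictive glucose medium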). The note with it: OD615, 48 h, at 10 µM, stronger effect = higher value.
The nature of assay [11]: viability gain of MRP-1-high H69AR cells under doxorubicin, pilot screen, MRP-1 activator project, CellTiter-Glo, duplicate (AID 807;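 active = viability increase at or above a cutoff of the median across tested compounds plus 3 SD, cut at about 8.5% in these data, passing the limit was not always enough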;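 note: compound pretreatment 18-22 h then 72 h combined with doxorubicin; 0% = doxorubicin alone and 100% = vehicle without doxorubicin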). The note with it: H69AR viability with doxorubicin, CellTiter-Glo luminescence; at 10 µM; stronger effect = higher value.
A short description of assay [12]: growth suppression of beta-catenin knockout HCT116, pilot screen, human colon tumor cells (AID 823;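 active = cell viability at or below a set limit in both duplicate runs, the limit being the all-compound median minus 4 SD, cut at about 23% in these data, passing the limit was not always enough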;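 note: 0% = wells killed by 20 µM Hyamine and 100% = untreated DMSO cell wells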). The note with it: CellTiter-Glo, 60 h, at 10 µM, stronger effect = lower value.
Assay [13] in a line: growth suppression of PTEN-deleted HCT116, pilot screen, cell-based, HCT116 clonal line, CellTiter-Glo (AID 824).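 Note: 0% = 20 µM Hyamine control and 100% = vehicle cell control.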 The conditions noted are these: 60 h, at 10 µM, stronger effect = lower value.
Assay [14] in a line: inhibitors of the yeast RAM network, pilot screen, dse1pr::URA3 reporter, 5-FOA selection (AID 869;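 active = inhibition over a set limit, the all-compound mean plus 3 SD, in both replicate runs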;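 note: 0% = DMSO wells with no growth and 100% = 10 µM 1-NA-PP1 with full growth; RAM network block rescues cells from 5-FOA so hits raise OD615 growth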). The note with it: S. cerevisiae dse1pr::URA3 5-FOA growth, OD615, 2 d; at 10 µM; stronger effect = higher value; strain carries analog-sensitive mutant Cbk1 kinase.
Assay [15] is described as follows: RAM signaling pathway blockade in yeast – S. cerevisiae, Pdr1DBD-CYC8 efflux-inhibited sensitized strain, primary screen (AID 1298;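 active = RAM network inhibition above 8.4% in each of two replicates, 3 SD over the compound average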;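 note: 0% = DMSO untreated cells without growth and 100% = 10 µM 1-NA-PP1 full growth; higher means more yeast growth rescued from 5-FOA killing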). The conditions noted are these: S. cerevisiae cbk1-as DSE1-URA3 strain, 5-FOA growth OD615, 2 d; at 50 µM; stronger effect = higher value.
Setting [16] is: H69AR cells + 2 uM doxorubicin, measured here: viability with 2 uM doxorubicin, stronger effect = lower value.
Where [17] appears, read: H69AR cells, compound alone cytotoxicity.

Chain of Receptor tyrosine-protein kinase erbB-2 (Homo sapiens) (P04626 whole entry, looked up): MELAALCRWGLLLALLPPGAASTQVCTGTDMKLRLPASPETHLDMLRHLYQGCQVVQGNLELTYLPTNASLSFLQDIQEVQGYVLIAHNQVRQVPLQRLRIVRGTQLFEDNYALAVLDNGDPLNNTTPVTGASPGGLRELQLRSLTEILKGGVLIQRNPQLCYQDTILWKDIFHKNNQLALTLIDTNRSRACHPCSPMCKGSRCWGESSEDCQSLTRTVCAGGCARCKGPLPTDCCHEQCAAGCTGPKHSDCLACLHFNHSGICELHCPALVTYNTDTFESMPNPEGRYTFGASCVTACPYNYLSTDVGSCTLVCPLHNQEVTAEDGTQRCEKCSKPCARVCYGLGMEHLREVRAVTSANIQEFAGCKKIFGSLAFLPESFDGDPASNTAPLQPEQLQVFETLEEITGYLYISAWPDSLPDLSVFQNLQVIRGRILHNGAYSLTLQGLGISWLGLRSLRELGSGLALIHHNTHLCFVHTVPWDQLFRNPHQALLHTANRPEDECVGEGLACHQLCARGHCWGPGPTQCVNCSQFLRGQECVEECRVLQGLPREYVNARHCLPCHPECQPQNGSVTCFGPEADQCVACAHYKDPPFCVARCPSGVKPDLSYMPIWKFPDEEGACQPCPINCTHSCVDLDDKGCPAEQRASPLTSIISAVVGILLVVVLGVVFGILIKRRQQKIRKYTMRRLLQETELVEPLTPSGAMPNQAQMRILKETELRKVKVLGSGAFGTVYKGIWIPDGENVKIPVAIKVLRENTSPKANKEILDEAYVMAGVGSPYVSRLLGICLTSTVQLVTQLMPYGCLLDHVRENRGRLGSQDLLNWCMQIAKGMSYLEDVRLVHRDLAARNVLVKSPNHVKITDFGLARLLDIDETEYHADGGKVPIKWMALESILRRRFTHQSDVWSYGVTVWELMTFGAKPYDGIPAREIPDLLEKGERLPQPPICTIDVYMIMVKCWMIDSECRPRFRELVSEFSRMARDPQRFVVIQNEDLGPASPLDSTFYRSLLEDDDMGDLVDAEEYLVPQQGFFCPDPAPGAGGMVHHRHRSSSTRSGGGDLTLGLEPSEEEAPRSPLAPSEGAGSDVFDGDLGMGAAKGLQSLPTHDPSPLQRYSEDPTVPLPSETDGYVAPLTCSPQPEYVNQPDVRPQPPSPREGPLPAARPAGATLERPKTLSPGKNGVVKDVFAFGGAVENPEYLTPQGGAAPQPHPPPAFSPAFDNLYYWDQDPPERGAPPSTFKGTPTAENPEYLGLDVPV

As to `COc1ccc(N2CCN(CCCNS(=O)(=O)c3c(C)noc3/C=C/N(C)C)CC2)cc1`, the viability (in general, a read-out of living cells in per cent, often relative to untreated cells) in assay [1] was 99.5%; in [3], 99.5% (inactive); in assay [4], 83.1% (inactive); in assay [5] it was 92.9% (inactive); in [6] (setting [16]) it was 92.8%; in assay [6] (setting [17]), 92.9%. Further, the results for the viability in assay [12] and in assay [13] were 81% (inactive) and 83.7% (inactive), respectively. Moreover, in assay [2], the Her2 level was 94.5% (inactive). In addition, the differential viability (reversal) in assay [6] (H69AR cells + 2 uM doxorubicin) is 0.17% (inactive). The values for the inhibition in assay [7], in [8] and in [14] were -7.33% (inactive), -4.43% (inactive) and 1.67% (inactive), respectively. In addition, the growth inhibition is -4.88% (inactive) in assay [9] and 12% (inactive) in assay [10]. For the same compound, the viability increase in assay [11] was -2.75% (inactive). In addition, the RAM network inhibition in assay [15] is 7% (inactive).

In the case of `COc1ccc(-c2[nH]c(-c3cccc(OC)c3)nc2SCC(=O)NCc2ccco2)cc1`, the viability is 95.5% in assay [1]; 95.5% (inactive) in assay [3]; 62.5% (inactive) in [4]; 71% (inactive) in assay [5]; 73.4% in assay [6] (setting [16]); 71% in assay [6] (setting [17]). Moreover, the viability in [12] was 93.3% (inactive); in [13] it was 90.3% (inactive). In addition, the Her2 level in assay [2] is 85.5% (inactive). Further, the differential viability (reversal) in assay [6] (H69AR cells + 2 uM doxorubicin) was -2.42% (inactive). The results for the inhibition in assay [7], in [8] and in [14] were -2.67% (inactive), -0.33% (inactive) and 1.09% (inactive), respectively. The figures for the growth inhibition in assay [9] and in [10] were -9.19% (inactive) and 1.65% (inactive), respectively. The viability increase in assay [11] was -4.56% (inactive). Besides, in assay [15], the RAM network inhibition is 11.2% (inactive).

Turning to `Cc1cc(C)n2c(SCCN3C(=O)c4ccccc4C3=O)nnc2n1`, the viability in [1] was 90.5%; in [3], 90.5% (inactive); in [4], 111% (inactive); in assay [5], 105% (inactive); in assay [6] (setting [16]) it was 94%; in assay [6] (setting [17]) it was 105%. The viability is 102% (inactive) in assay [12] and 98.6% (inactive) in assay [13]. Also, the Her2 level in assay [2] is 95% (inactive). Further, the differential viability (reversal) in [6] (H69AR cells + 2 uM doxorubicin) was 11.1% (inactive). In addition, the inhibition (as a rule, the drop in the measured response relative to a control, in per cent) in assay [7] is -0.51% (inactive); in assay [8], 7.17% (inactive); in assay [14] it was 2.08% (inactive). The growth inhibition in assay [9] is -7.84% (inactive); in assay [10], -8.13% (inactive). The viability increase in assay [11] is -0.7% (inactive). Also, the RAM network inhibition in assay [15] was 1.64% (inactive).

For the compound `CCCNc1nc(N2CCOCC2)nc(N2CCOCC2)n1`, the viability in assay [1] was 97.5%; in assay [3], 97.5% (inactive); in [4] it was 109% (inactive); in assay [5], 90.5% (inactive); in assay [6] (setting [16]), 93.9%; in [6] (setting [17]) it was 90.5%. Moreover, the viability in assay [12] was 92.8% (inactive); in assay [13], 102% (inactive). Also, the Her2 level in assay [2] is 110% (inactive). Also, in assay [6] (H69AR cells + 2 uM doxorubicin), the differential viability (reversal) was -3.39% (inactive). Besides, the inhibition in assay [7] is -0.52% (inactive); in [8], -7.38% (inactive); in assay [14], 1.26% (inactive). Further, the growth inhibition in assay [9] was -4.61% (inactive); in assay [10], 2.38% (inactive). In addition, the viability increase in assay [11] was -0.12% (inactive). The RAM network inhibition in [15] is 2.19% (inactive).

`N#CC(C(=O)Nc1ccccc1)=C1CCCCC1`: the viability in [1] was 99%; in [3] it was 99% (inactive); in assay [4], 85.5% (inactive); in assay [5] it was 109% (inactive); in assay [6] (setting [16]), 94.2%; in [6] (setting [17]) it was 109%. Moreover, the viability in assay [12] was 91.2% (inactive); in assay [13] it was 102% (inactive). For the same compound, the Her2 level in assay [2] is 89.5% (inactive). Further, the differential viability (reversal) in [6] (H69AR cells + 2 uM doxorubicin) was 14.8% (inactive). Moreover, the inhibition is -4.67% (inactive) in assay [7], -3.55% (inactive) in assay [8] and 1.52% (inactive) in assay [14]. The growth inhibition in assay [9] is -25.1% (inactive); in [10], -18.8% (inactive). In addition, the viability increase in [11] is 1.71% (inactive). For the same compound, the RAM network inhibition in [15] is 4.92% (inactive).

These data come from PubChem BioAssay.
